# Abs 340nm – compound light absorbance at 340 nm, profiling panel, artefact control, biochemical, MLSMR library, data from PS, PMK, MK assays; compound absorbance at 340 nm, fold over control; fold change at 10 µM; 65,000 tested, under 10 active; AID 708, 2007;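 active means at 10 µM dose, initial 340 nm absorbance at least 2 fold that of control wells; inactive means change under 2 fold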;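 further: initial absorbance extrapolated from kinetic A340 decline of NADH oxidation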
# MK inhibit – S. pneumoniae MK inhibitors, primary screen, biochemical, PK/LDH-coupled NADH absorbance | mevalonate kinase [Streptococcus pneumoniae D39] | purified MK, PK/LDH-coupled NADH absorbance 340 nm | inhibition, % at 10 µM | 65,000 tested, 0.48% active | AID 555, 2006;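 active means ranked among the strongest by inhibition in the single 10 µM screen, a fixed top-ranked set picked for dose follow-up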
# NADH coupling – inhibitors of PK/LDH coupling enzymes, profiling panel, artefact control, biochemical, MLSMR library; coupled PK/LDH NADH assays, four targets; IC50, µM (series often up to 10 µM), for inactives: top-dose inhibition; 65,000 tested, 0.02% active;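 active means single-dose screening hits from any of four coupled enzyme assays that gave an IC50 when retested across doses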;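 further: the DPM-DC format reads NADH fluorescence rather than 340 nm absorbance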
# Spn PMK inh – S. pneumoniae PMK inhibitors, primary screen, biochemical, mevalonate pathway, pilot trial included; inhibition, % at 10 µM; phosphomevalonate kinase (Streptococcus pneumoniae D39); 65,000 tested, 0.49% active; purified PMK, PK/LDH-coupled NADH absorbance 340 nm;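 active means top-ranked compounds by inhibition in the single 10 µM screen, taking a fixed number of the strongest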;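 further: 0% = full reaction with DMSO carrier and 100% = background rate without enzyme reaction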
# Spn DPM-DC inh – S. pneumoniae DPM-DC inhibitors, primary screen, biochemical, PK/LDH-coupled NADH fluorescence; diphosphomevalonate decarboxylase (Streptococcus pneumoniae D39); purified DPM-DC; calls only at 10 µM; 65,000 tested, 0.49% active;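 active means the 320 compounds with the highest percent inhibition in the single-dose primary screen, excluding strongly autofluorescent ones, cut at about 32% in these data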;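 further: kinetic rate of NADH fluorescence loss reporting ADP formed by the decarboxylase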
# Autofluor 339 – intrinsic fluorescence of library compounds, ex339/em460 – biochemical, MLSMR library, data from DPM-DC assay, artefact control, profiling panel. compound autofluorescence, ex339/em460 nm, NADH buffer; active compounds read high; 1 = no-compound wells, NADH background. fluorescence fold increase at 10 µM. 65,000 tested, 5.5% active. AID 709, 2007;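 active means at 10 µM, mean starting fluorescence two-fold or more over control wells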;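 further: signal is the first read of a kinetic run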
# The depositor's hits bear a star; i = inactive; x = not tested or not shown; + = active, no number. An excerpt weighted towards active compounds, which were near 6.5% of everything screened.
SMILES,Abs 340nm,MK inhibit,NADH coupling,Spn PMK inh,Spn DPM-DC inh,Autofluor 339
CCOc1nc(C)ccc1-c1noc(-c2ccncc2)n1,1,8,3%,0,i,1.1
CCC(CC)C(=O)NCc1ccccc1OC,1,7,7%,4,i,1.1
O=C(O)c1ccc(COc2ccc3c4c(c(=O)oc3c2)CCC4)o1,1.1,11,12%,13,x,3.5*
Cc1cccc(-n2c(=O)[nH]c3c(C(N)=O)nc(CC(C)C)nc32)c1,1,0,5%,9,x,5.1*
COc1ccc(-c2cc(C(F)(F)F)nc(SCC(N)=O)n2)cc1,1.1,9,11%,13,x,3.7*
O=C1CCCc2c1[nH]c1ccc(CN3CCCCC3)cc21,1.1,6,3%,0,x,2.1*
CCc1cc(=O)oc2c(C)c(O)c(CN3CCCCC3)cc12,1.2,10,9%,8,x,3.9*
Cc1cc(=O)[nH]c2c(C)c(Cl)ccc12,1,6,7%,9,i,1.1
COC(=O)Cn1ncc2c(C)n(Cc3ccccc3)c(C)c2c1=O,0.98,3,1%,0,i,1.1
CCCCC(CC)C(=O)Nc1ccccc1C#N (stereo not drawn),0.99,4,2%,0,i,1
COc1cc(SC)ccc1C(=O)Nc1ccc2c(c1)OCCO2,1.1,5,3%,5,i,1.1
CC1(C(=O)N(CC(=O)NC2CCCC2)C2CCCC2)CC(=O)N=C2C=CC=CN21 (stereo not drawn),1,5,7%,8,x,3.8*
Cc1nn(-c2ccccn2)c2nc(-c3cccs3)cc(C(=O)N3CCOCC3)c12,1.2,4,8%,12,x,2.1*
COc1ccccc1N1CCN(Cc2ccsc2)CC1,1.1,42*,14%,0,i,1
CCOc1cc(C(=O)Nc2cc(=O)n(C)c(=O)n2C)cc(OCC)c1OCC,1.1,8,12%,22,i,1.1
Cc1cc(N2CCCCC2)n2nc(C)c(-c3ccccc3)c2n1,1,8,9%,9,i,1.9
COc1ccc(Cn2nc(C)cc2C)cc1OC,1,11,4%,0,i,1.1
CCOC(=O)COc1ccc(-c2nnc(-c3ccccc3)o2)cc1,0.99,8,5%,8,i,1.2
CCN(CC)c1ccc2c(C)c(-c3ccc(N)cc3)c(=O)oc2c1,0.98,1,6%,12,x,2.5*
COCC(=O)N(C)c1nnc(-c2ccccn2)s1,0.99,0,3%,4,i,2*
CC1(C)Cc2c(C#N)c(NCCN3CCOCC3)nc(-c3ccco3)c2CO1,0.98,0,3%,10,i,1.4
CCCn1cnc2c(c1=O)c1nc3ccccc3nc1n2CCc1ccccc1,1,9,6%,2,x,4*
COc1ccc(C(N)CCc2ccc(C)o2)cc1 (stereo not drawn),0.99,5,7%,16,i,1.1
CN1CCCC(OC(=O)c2ccc3c(c2)OCCO3)C1 (stereo not drawn),0.98,5,2%,14,i,1
O=C(O)CCc1nnc2n(Cc3ccc(F)cc3)c(=O)c3ccccc3n12,1,0,1%,3,i,1
SMILES,Abs 340nm,MK inhibit,NADH coupling,Spn PMK inh,Spn DPM-DC inh,Autofluor 339
O=C(CCNS(=O)(=O)c1ccc(Br)cc1)NCc1ccc2c(c1)OCO2,1,0,3%,8,i,1.1
O=C(NCC1CCCO1)C1CC(=O)N(C2CCCCCC2)C1 (stereo not drawn),1,0,9%,27*,i,1
CCCCn1c(Cl)nc2c1c(=O)n(C)c(=O)n2C,1,40*,18%,15,i,1.1
O=C(CCC(=O)OCCCC(F)(F)C(F)(F)F)Nc1ccccc1,1,4,2%,0,i,1.1
COC(=O)Sc1nnc(-c2ccc(Br)cc2)o1,1.1,5,20µM*,16,+,1.5
CC1CCN(C(=O)CSc2nc(N)c3c4c(sc3n2)CN(C)CC4)CC1,1.1,5,3%,0,x,2.1*
COc1ccc2cc(C#N)c(SCC(=O)N3CCCC3)nc2c1,1,0,6%,1,i,1.8
CCOC(=O)C1CCCCN1C(=O)CCc1c(C)nc2ncnn2c1C (stereo not drawn),0.98,3,4%,9,i,1.1
Cc1nc2nc(C)n(-c3ccccc3)c2s1,1,5,3%,4,i,1
N#Cc1cc2ccc(N3CCOCC3)cc2cc1C#N,1,10,3%,4,x,2.5*
CCOC(=O)COc1ccc2c(c1)C(=O)CC(C)(C)O2,1,0,8%,15,x,4.8*
COc1ccc(S(=O)(=O)NCc2ccncc2)cc1OC,1,0,0%,0,i,1
c1ccc2oc(-c3nn4c(Cn5cnc6ccccc65)nnc4s3)cc2c1,1.1,8,9%,11,i,2.2*
CCOc1ccc(-c2nc3n(c(=O)c2C#N)CCCS3)cc1,1.1,11,14%,8,i,2.8*
O=C(Cn1c(=O)c2c(ncn2Cc2ccccc2)n(Cc2ccccc2)c1=O)N1CCCC1,1,0,5%,14,i,1.1
COC(=O)c1ccc(OCCN2C3=NCCN3c3ccccc32)cc1,1,8,5%,7,i,1.1
Clc1ccc(-c2nnc3sc(-c4ccc(Br)o4)nn23)c(Cl)c1,1.1,10,7%,10,i,1.8
COc1cccc2cc(C(=O)N3CCc4ccccc4C3)c(=O)oc12,1.1,5,5%,9,i,1.2
CC(=O)OC1CC2(C)C(=O)CCC2C2CCc3cc(O)ccc3C12 (stereo not drawn),0.99,0,1%,3,i,1.1
COc1ccc(S(=O)(=O)N2CCC(C(=O)NCC(c3cccs3)N(C)C)CC2)cc1 (stereo not drawn),1,7,7%,15,i,1.1
Cc1nnc2sc(-c3ccc(NC(=O)c4ccc(-c5ccc(Cl)cc5Cl)o4)cc3)nn12,1.1,11,6%,1,x,3.9*
Cc1ccc(OCn2c(=O)sc3ccccc32)cc1,1.1,17,7%,3,i,1.1
